Compounds without any hit were thinned out: in the full panel of roughly 83,000, 20% have a hit.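 Each cell line was grown in a 96-well plate and treated with one concentration of compound for 48 hours. Values below 10 were considered active.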 Values without a mark were called inactive. Active and inactive are the calls of the source.
Legend:
Test in all cases: NCI-60 one-dose screen, 48 h (100 = growth as untreated, 0 = no growth, -100 = all killed)
Conditions in all cases: 10 µM unless noted
HCT-15 colon = system: HCT-15 colon
HT29 colon = system: HT29 colon
SNB-75 CNS = system: SNB-75 CNS
SNB-19 CNS = system: SNB-19 CNS
U251 CNS = system: U251 CNS
PC-3 prostate = system: PC-3 prostate
SK-MEL-5 melanoma = system: SK-MEL-5 melanoma
UACC-62 melanoma = system: UACC-62 melanoma
LOX IMVI melanoma = system: LOX IMVI melanoma
SK-MEL-28 melanoma = system: SK-MEL-28 melanoma

Structure (SMILES) | growth (HCT-15 colon) | growth (HT29 colon) | growth (SNB-75 CNS) | growth (SNB-19 CNS) | growth (U251 CNS) | growth (PC-3 prostate) | growth (SK-MEL-5 melanoma) | growth (UACC-62 melanoma) | growth (LOX IMVI melanoma) | growth (SK-MEL-28 melanoma)
NC(=S)N/N=C(\c1ccc(Cl)cc1)C1CC1 | 84.3% | 50.6% | 83.7% | 104% | 92.1% | 77.9% | 89.1% | 87.3% | 94.2% | 98.7%
COc1cc2c(cc1[N+](=O)[O-])-c1ccc([N+](=O)[O-])cc1/C2=N\O | 87.4% | 75.3% | 75.5% | 79.4% | 76.8% | 73.2% | 75.4% | 75.9% | 67.8% | 99.7%
O=C(Nc1ccc2ncnc(Nc3ccc(Oc4cccc(F)c4)c(Cl)c3)c2c1)c1ccc(CNCCO)cc1 | 22.8% | -69.2% (active) | 65.1% | 58.8% | -34% (active) | 27.7% | 73.7% | 106% | -76.2% (active) | -44.9% (active)
C=C(C)[C@@H]1CC[C@]2(C(=O)N3CCN(C)CC3)CC[C@]3(C)[C@H](CC[C@@H]4[C@@]5(C)CCC(=O)C(C)(C)[C@@H]5CC[C@]43C)[C@@H]12 | 61.7% | 39.2% | 85.2% | 81.5% | 69.7% | 54.7% | 92.1% | 99.5% | 92.5% | 92.7%
COc1ccc(Cn2nc3c(c2-c2cc(OC)c(OC)c(OC)c2)-c2oncc2CC3)cc1 | 73.2% | 90.4% | 62.6% | 91.4% | 94.4% | 80.6% | 70.9% | 86.1% | 80.9% | 91.1%
CCn1ccnc1C(=O)/C=C/c1ccc(CC(=O)Nc2ccc(F)cc2)cc1 | 13.2% | -27.6% (active) | 6.23% (active) | 14.9% | 10.5% | 33% | 29.3% | 55.6% | 13.9% | 79.8%
CN(C)Cc1c(-c2ccccc2)[nH]c2ccccc12 | 93.6% | 89.1% | 93.6% | 99% | 106% | 94.9% | 101% | 102% | 97.4% | 97.2%
CCCCCCCCOC(=O)c1ccc(O)c(OC)c1 | 105% | 97.7% | 78.8% | 93.2% | 85.8% | 78% | 97.1% | 92% | 59.3% | 105%
O=C(/C=C\c1ccc(OCCCCCC[P+](c2ccccc2)(c2ccccc2)c2ccccc2)cc1)c1ccc2c(c1)OCCO2 | 22% | -17.5% (active) | -40.4% (active) | 16.2% | -58.5% (active) | 6.58% (active) | -98.3% (active) | -18.1% (active) | -68.2% (active) | -0.666% (active)
Cc1c(C2=CCCCC2)c2ccccn2c1C(=O)c1cccc(S(=O)(=O)N2CCOCC2)c1 | 83.9% | 59.5% | 57.8% | 101% | 91.4% | 71.1% | 104% | 77.7% | 89.1% | 101%
COc1ccc(/C=C\c2nc3ccccc3s2)cc1OP(=O)(O)O | 30% | 104% | -2.05% (active) | 28.8% | 32.6% | 43.5% | 21.8% | 41.5% | 41.5% | 67.4%
CCOC(=O)Oc1c(OC)cc(C(=O)O[C@@H]2C[C@@H]3CN4CCc5c([nH]c6cc(OC)ccc56)[C@H]4C[C@@H]3[C@H](C(=O)OC)[C@H]2OC)cc1OC | 44.1% | 36.7% | 91.1% | 75.5% | 49.4% | 35% | 86.1% | 87.8% | 14.4% | 83.2%
CCC(C)C(N)C(=O)NNc1n[nH]c(=S)n1N (stereo not given) | 103% | 107% | 99.6% | 97.7% | 101% | 100% | 100% | 101% | 101% | 107%
CN1C(=O)N(C)[C@H]2NC(NN)=N[C@H]21 | 103% | 105% | 80.9% | 106% | 98.7% | 96.3% | 101% | 101% | 97.8% | 101%
Fc1ccc(C2CC(c3cccc(Nc4ccncc4)c3)=NN2c2ccc(Cl)cc2)cc1 (stereo not given) | 3.49% (active) | 2.11% (active) | 78.4% | 87.5% | 8.99% (active) | 49.4% | 82.8% | 99.6% | -67.1% (active) | 53.4%
O=S(=O)(NCCCNc1nccc(-c2c(-c3ccc(F)c(O)c3)nc3sccn23)n1)c1ccc(F)cc1 | 6.51% (active) | 9.5% (active) | 51.3% | 19.7% | 2.83% (active) | 8.22% (active) | -45.1% (active) | -42.2% (active) | 2.15% (active) | 9.19% (active)
COc1cc2nc(-c3ccc(C(F)(F)F)cc3)cc(OCCCN3CCC(O)CC3)c2cc1OC | 9.78% (active) | 9.01% (active) | -7.26% (active) | 62% | 46.3% | 40.6% | -56.3% (active) | -31.3% (active) | -74.4% (active) | 62.7%
CC(=O)c1cc2c(N)c(C(=O)Nc3cncc4ccccc34)sc2nc1C | 95.4% | 107% | 91.5% | 98.5% | 106% | 93.8% | 98.5% | 76.1% | 98.9% | 102%
CN(C)c1ccc(-c2c(C#N)c(N)n3nc(N)c(C#N)c3c2C#N)cc1 | 81.8% | 83.5% | 88.5% | 95.4% | 90.1% | 76.6% | 71.1% | 113% | 8.51% (active) | 96.3%
Cc1cc(Nc2cccc(C(F)(F)F)c2)n2c(nc3ccccc32)c1C#N | 12.2% | 13.2% | 59.4% | 40.7% | 11.6% | 21.8% | 4.24% (active) | 37.9% | 59.6% | 54.8%
CCC(=O)c1ccc(O)c(OC)c1 | 111% | 103% | 100% | 95.9% | 93.9% | 92.4% | 98.6% | 95.5% | 102% | 97.8%
CCCCCCCCCCCCCCCC(=O)OC[C@@]1(O)C[C@@]23CC[C@@H]4C(C)(C)CCC[C@@]4(C)[C@@H]2CC[C@H]1C3 | 97.9% | 92.2% | 112% | 102% | 95.8% | 94.8% | 98.3% | 85.8% | 93.4% | 121%
CCN(CC)CCOC(COc1cc(C)cc(C)c1)COc1cc(C)cc(C)c1 | 34.5% | 10.3% | 61.4% | 47.5% | 32.5% | 33.6% | -88.5% (active) | 46.4% | -12% (active) | 39.6%
O=C(CN1CCOCC1)Nc1ccc2ncnc(Nc3ccc(OCc4cccc(F)c4)c(Cl)c3)c2c1 | 60% | 61% | 69.1% | 72.2% | 77.1% | 51.9% | 61.5% | 84.8% | 72.9% | 77%

Source: PubChem BioAssay (NCI)
